# Reference: PubChem BioAssay AID434973 (Sanford-Burnham Center for Chemical Genomics, 2010)
# Among all 330,000 compounds or so, about 4,900 (1.5%) were called active.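 The calls were made as follows: active = inhibition above about 50% at the single test dose (limit read from the data); inactive = the rest.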 This excerpt belongs to a sample that is enriched for actives.
# Target: Sentrin-specific protease 7 (Homo sapiens) (UniProt Q9BQF6)
# Experiment: blockers of human SENP7 peptidase activity – biochemical, luminescence, uHTS, primary screen (AID 434973);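 also: plate controls were DMSO with enzyme for no effect and no enzyme buffer wells for full effect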
# Details: recombinant SENP7, Z-RLRGG-aminoluciferin luminescence, 40 min; at 5 µM; stronger effect = higher value
row,SMILES,inhibition
1,COc1cc(/C=C2\Oc3ccc(C#Cc4ccc(O)cc4)cc3C2=O)cc(OC)c1,-7.29% (inactive)
2,Cc1nn(C)c(C(=O)NNC(=S)NC2CCCCC2)c1Cl,15.8% (inactive)
3,O=C(O)/C=C/c1ccc2c(c1)OCCO2,2.14% (inactive)
4,CCCCCCCCOC1OC(CO)C(O)C(O)C1NC(C)=O (stereo unspecified),-1.17% (inactive)
5,Cc1cccc(-c2noc(CCC(=O)NC3CCCC3)n2)c1,-8.85% (inactive)
6,COc1ccccc1C(=O)NNC(=O)c1ccc(NC(=O)c2ccccc2)cc1,11.6% (inactive)
7,Cc1nnc2n1N=C(c1ccccc1)CS2,-0.787% (inactive)
8,O=C(Nc1ccccc1)c1ccc2nsnc2c1,35.8% (inactive)
9,O=C(CCc1nc2sc3c(c2c(=O)[nH]1)CCCC3)NCC(=O)Nc1ccccc1Br,2.2% (inactive)
10,CCOc1ccc(C(=O)COC(=O)c2ccc(-n3cnnn3)cc2)cc1,-0.201% (inactive)
11,CC(=O)Oc1ccc2c(=O)oc(-c3ccc([N+](=O)[O-])cc3)nc2c1,97.5% (active)
12,COc1ccc(OCC(=O)NCCc2ccc(S(N)(=O)=O)cc2)cc1,7.31% (inactive)
13,CCCc1cc(=O)oc2c(C)c(OCC(=O)NCc3ccccn3)ccc12,12.3% (inactive)
14,CCC1CCCCN1C(=S)Nc1ccc(S(=O)(=O)Nc2ncccn2)cc1 (stereo unspecified),-9.27% (inactive)
15,Cc1cc(C)n2nc(C(=O)Oc3ccc4c(c3)OCO4)nc2n1,4.97% (inactive)
16,COC(=O)c1ccc(-n2cnc3ccccc32)nc1,-0.937% (inactive)
17,CCN1CCN(C(C(=O)NC2CCCC2)c2cc3c(cc2[N+](=O)[O-])OCO3)CC1 (stereo unspecified),-3.92% (inactive)
18,Cc1ccc(NC(=O)CSCC(=O)Nc2sccc2C#N)cc1,1.52% (inactive)
19,Cc1cc(=O)[nH]c(N/N=C/c2ccc3c(c2)OCCO3)n1,6.15% (inactive)
20,O=C(Nc1cccnc1Cl)c1cc(-c2cccc(Cl)c2)on1,-0.404% (inactive)
21,COc1ccccc1N=C(C)C1=C(O)COC1=O,-4.17% (inactive)

row,SMILES,inhibition
1,OCCC1CN(Cc2cccc(O)c2)CCN1CCc1ccccc1 (stereo unspecified),-3.9% (inactive)
2,Cc1ccc(S(=O)(=O)CCC(=O)Nc2nnc(CC(C)C)s2)cc1,10.9% (inactive)
3,N/C(=N\OC(=O)c1ccc2c(c1)OCO2)c1ccc(Br)cc1,71.1% (active)
4,CCOc1ccc(S(=O)(=O)Nc2ccncc2)c(C)c1C,-7.98% (inactive)
5,COCCCNC(=O)[C@H]1N2C(=O)c3ccccc3C2SC1(C)C (stereo partly specified),-7.11% (inactive)
6,COc1ccc(Br)cc1C(=O)NC(=S)Nc1cc(-c2nc3ccccc3[nH]2)ccc1C,2.43% (inactive)
7,c1ccc2sc(NN=C3CCCC3)nc2c1,82.2% (active)
8,COc1ccc(/C=N/Nc2ccccc2C(=O)O)cc1,94.3% (active)
9,Cc1cc(=O)oc2c(C)c(OCC(=O)NCCc3ccc(S(N)(=O)=O)cc3)ccc12,7.75% (inactive)
10,CSc1ccccc1-c1nnc(-c2ccc(Cl)cc2)o1,28.1% (inactive)
11,CCCCCc1ccc(-c2ccc(C(=O)O)cc2)nc1,92.8% (active)
12,O=C(Nc1ccccc1-c1nc2ccccc2[nH]c1=O)c1cccs1,-0.595% (inactive)
13,CC(C)NC(=O)c1ccc(Sc2ccccc2)c([N+](=O)[O-])c1,4.52% (inactive)
14,Cc1noc(C)c1COc1ccc2ccc(=O)oc2c1,-8.22% (inactive)
15,Cn1nccc1NS(=O)(=O)c1ccc(F)cc1,4.62% (inactive)
16,Nc1ccc(N=Nc2ccccc2Cl)c(N)n1,82.3% (active)
17,Cc1ccc(NC(=O)CN2CCc3ccccc3C2)cc1,-5.44% (inactive)
18,CCC(C)CCN1CCN=C1N(C)C (stereo unspecified),9.82% (inactive)
19,CCN1C(=O)c2cccc3c(N)ccc1c23,95.9% (active)
20,COc1ccccc1-c1nc(C(F)(F)F)c(OC)o1,-6.4% (inactive)
21,CCN(CC)S(=O)(=O)c1ccc(C(=O)N2CCN(C3=NS(=O)(=O)c4ccccc43)CC2)cc1,0.565% (inactive)

row,SMILES,inhibition
1,CCOc1ccc(C(=O)Nc2cccc(-c3ccc4nncn4n3)c2)cc1,-7.35% (inactive)
2,S=c1[nH]c(-c2cccs2)cn1-c1ccccc1,-0.786% (inactive)
3,C/C(=N\NC(=O)c1ccoc1C)c1ccccc1O,51.5% (active)
4,C/C(=N\Nc1nncc2ccccc12)c1ccc(Cl)c([N+](=O)[O-])c1,5.32% (inactive)
5,COc1cc(C2/C(=C(\O)c3ccc4c(c3)CC(C)O4)C(=O)C(=O)N2c2nnc(C)s2)cc(OC)c1OC (stereo unspecified),0.235% (inactive)
6,O=C(Nc1ccc(-c2nnc(-c3ccccc3)o2)cc1)C1CCCO1 (stereo unspecified),60.2% (active)
7,Nc1nc(C23CC4CC(CC(C4)C2)C3)cs1,3.32% (inactive)
8,O=C1CN(C(=O)c2ccccc2F)C(c2ccc(F)cc2)c2cc(F)ccc2N1 (stereo unspecified),-0.54% (inactive)
9,CCc1ccc(NC(=O)COC(=O)c2cccs2)cc1,17.2% (inactive)
10,CC1=NNC(=O)C1CCC(=O)N/N=C(\C)c1ccc(Cl)cc1 (stereo unspecified),0.851% (inactive)
11,O=c1ccc2cc(S(=O)(=O)NCCCc3ccccc3)ccc2[nH]1,4.36% (inactive)
12,COC(=O)C(C)N=Cc1ccccc1 (stereo unspecified),-4.82% (inactive)
13,COc1cc(C(=O)OCC(=O)NC23CC4CC(CC(C4)C2)C3)cc(OC)c1OC,7.88% (inactive)
14,Cc1ccc(NC(=O)c2sccc2C)cc1[N+](=O)[O-],83.7% (active)
15,Fc1ccccc1/C=N/Nc1cc(N2CCCCC2)ncn1,69.8% (active)
16,CCC1(CC)NC(=O)N(Cc2nc3ccccc3s2)C1=O,-4.41% (inactive)
17,O=C(CN1C(=O)CC(c2ccccc2)S(=O)(=O)c2ccccc21)NC1CCCC1 (stereo unspecified),2.74% (inactive)
18,O=C(N/N=C/c1ccc(OC(=O)c2ccccc2Cl)cc1)c1ccc(O)cc1,4.1% (inactive)
19,O=C(NCc1ccccn1)c1c(O)c2c([nH]c1=O)CCCC2,53.8% (active)
